# Values joined by “and” are separate entries in the source; they are usually repeats but may differ in a detail not shown here. Equal entries are not always repeated. Screen size: about 340,000 compounds; about 390 (0.11%) were called active. The sample holds actives, similar compounds and a random draw of the others, so the mix is not that of the screen. Values without a mark were called inactive.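 The calls were made as follows: active = inhibition above the mean inhibition of all tested compounds plus 3 SD (cut at about 17% in these data); inactive = the rest.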
# Target: Troponin I, cardiac muscle (Homo sapiens) + Troponin T, cardiac muscle (Homo sapiens) + Troponin C, slow skeletal and cardiac muscles (Homo sapiens) (UniProt P19429+P45379+P63316)
# Experiment: cardiac RTF calcium sensitivity inhibitors, primary screen, biochemical, IANBD-TnC fluorescence, EC70 calcium (AID 493244);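 also: assay run at fixed EC70 calcium of 1.6 mM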
# Details: IANBD-labeled cardiac RTF, Ca2+ fluorescence; at 7.15 µM; hits give high values
row,SMILES,inhibition
1,Cc1ccc(C(=O)C[n+]2cc(-c3ccccc3)n3c2CCCCC3)cc1,-12.2% and -7.58%
2,CCCn1c(=O)c(-c2ccccc2)c(O)c2ccccc21,-0.9%
3,O=C1C=C(c2ccc(Cl)cc2)C(=O)N1Nc1ccccc1,-3.83%
4,CC1CCCC(NC(=O)COC(=O)[C@@H]2CC(O)CN2S(=O)(=O)c2ccc3c(c2)OCCO3)C1C (stereo partly specified),20.7% (active)
5,CCCCn1c(N)c(N(CC(C)C)C(=O)c2cccc(S(=O)(=O)N3CC(C)OC(C)C3)c2)c(=O)[nH]c1=O (stereo unspecified),-3.78%
6,COC(=O)C1=NN(c2ccccc2)C2C(=O)N(c3ccccc3OC)C(=O)C12 (stereo unspecified),-2.73%
7,Cc1cc(NC(=O)CCC(=O)N(CC(=O)NCC2CCCO2)c2ccccc2C)no1 (stereo unspecified),-4.7%
8,Cc1oc2cc(Br)c(O)c(Br)c2c1C(=O)c1ccccc1,-3.49%
9,O=C(NCCC1CCCCN1S(=O)(=O)c1ccc(Cl)cc1)C(=O)NCc1ccco1 (stereo unspecified),-6.03%
10,CCC(C)CN1CCC(CO)(Cc2ccccc2Cl)CC1 (stereo unspecified),2.96%
11,N#CCCn1ncc2ccccc21,-17%
12,COc1cccc(N(CC(=O)NC2CCCCCC2)S(=O)(=O)c2ccccc2)c1,-9.96%
13,CC(C)(C)c1ccc(C(CC(=O)O)NS(=O)(=O)Cc2ccccc2)cc1 (stereo unspecified),-9.83%
14,COc1ccc(C(F)(F)F)cc1N/C=C\c1nnnn1-c1ccc(C)cc1,-1.14%
15,COc1ccccc1C(=O)N1CCNC(=O)C1CC(=O)Nc1ccc(Cl)cc1 (stereo unspecified),1.41%
16,CN(CC1CCCO1)S(=O)(=O)c1ccc(C(=O)Nc2ccc(F)cc2)cc1 (stereo unspecified),1.44%
17,CCOC(=O)N1CCN(Cc2nc3cc(NC(=O)CC)ccc3n2CC)CC1,-8.27%
18,COC(=O)Cc1c(O)ccn(Cc2cccc(C(F)(F)F)c2)c1=O,1.28%

row,SMILES,inhibition
1,C[C@]12CCC(=O)C=C1C=CC1C2CC[C@@]2(C)C1CC[C@@]21CCC(=O)O1 (stereo partly specified),2.44%
2,COC(=O)C1(C)NC(c2ccccc2OC)C2C(=O)N(c3ccccc3)C(=O)C21 (stereo unspecified),-1.37%
3,Cc1c(Cl)c([N+](=O)[O-])nn1CC(=O)NCC1CCCO1 (stereo unspecified),-4.95%
4,Cc1ccc(S(=O)(=O)Cn2nnnc2CN2CCN(Cc3ccc4c(c3)OCO4)CC2)cc1,-16.1%
5,CC(Sc1nnc(COc2ccccc2)n1-c1ccccc1)C(=O)O (stereo unspecified),2%
6,CCCCCCCCNS(=O)(=O)CCNC1CCCCC1,-2.61%
7,CC(C)(C)c1ccc(C(=O)NCc2nnc(SCC(=O)N3CCCc4ccccc43)n2-c2ccccc2)cc1,-6.84%
8,COc1ccccc1CCC(=O)NNC(=O)c1ccncc1,-23.1%
9,COc1cc(OC)cc(C(=O)NCC(=O)OCc2csc(-c3ccccc3)n2)c1,17.6% (active)
10,CSc1ncnc2c1ncn2CC(=O)C1CCC2C3CCC4=CC(=O)CCC4(C)C3CCC12C (stereo unspecified),-3.91%
11,CC1(c2ccc3ccccc3c2)NC(=O)NC1=O (stereo unspecified),-8.57%
12,COc1cc(OC)c2c(c1)OC(=O)CC2c1cc(OC)c(OC)c(OC)c1 (stereo unspecified),-1.64%
13,C/C(=N/NC(=O)c1ccncc1)c1ccc2c(c1)OCO2,-5.5%
14,O=C(C[C@H]1C(=O)N(c2ccc(F)c(F)c2)C[C@@H]1Cc1ccccc1)Nc1ccccc1,-7.8%
15,COc1ccc(CCC(=O)Nc2ccc(Cl)c(S(=O)(=O)N3CCOCC3)c2)cc1OC,-10.9%
16,COc1cccc(NC(=S)C(C#N)=C2N(C)c3ccccc3N2C)c1,-5.1%
17,COc1cc(C(=O)N(C)Cc2cccc(OC)c2OC)ccc1OCC(=O)Nc1cccc(C(F)(F)F)c1,6.06%
18,CCCCSc1nnc2c(n1)OC=Nc1ccccc1-2,-2.01%
